Rac1 wt GTP bind: human Rac1 wildtype GTP binding, inhibitors and activators | GST-Rac1 beads, fluorescent GTP binding, flow cytometry; actives lie on both sides; 0 = cold GTP competed, 100 = untreated | GTP binding activity (% of control), % at 10 µM | 190,000 tested, 0.27% active | AID 757;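 active = GTP binding activity at least 20 points away from the 100% control level, either lower or higher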
Rab7 wt modul: alters GTP binding to wildtype dog Rab7. GST-Rab7 beads, fluorescent GTP binding, flow cytometry; actives lie on both sides; untreated = 100%, excess cold GTP = 0%. GTP binding activity (percent of control), % at 10 µM. 190,000 tested, 0.055% active. AID 758;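 active = fluorescent GTP binding to Rab7 beads changed by at least 20 points from the 100% baseline, either direction, mostly lower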;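 also: median green fluorescence of bound Bodipy-FL-GTP per Rab7 bead population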
HRas wt GTP: human HRas wildtype GTP binding, change in either direction; GST-Ras wt beads, Bodipy-FL-GTP binding, flow cytometry; actives lie on both sides; 190,000 tested, 0.14% active; GTP binding activity, % at 10 µM; P01112;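 active = GTP binding activity at least 20% away from the 100% baseline, either lowered as inhibitor or raised as activator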
Target sequence (P01112 whole entry, looked up): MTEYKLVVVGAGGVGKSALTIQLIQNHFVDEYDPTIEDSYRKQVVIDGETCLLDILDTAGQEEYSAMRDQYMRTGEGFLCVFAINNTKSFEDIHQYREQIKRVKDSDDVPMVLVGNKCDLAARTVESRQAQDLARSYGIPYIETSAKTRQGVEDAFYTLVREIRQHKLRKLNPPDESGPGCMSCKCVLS
Rac1 act GTP bind: modulators of GTP binding to human Rac1 activated mutant; percent activity (GTP binding), % at 10 µM; GST-Rac1 activated beads, fluorescent GTP binding, flow cytometry; actives lie on both sides; 100% means binding = to untreated wells; P63000; AID 764; 190,000 tested, 0.11% active;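 active = GTP binding at least 20 percentage points away from the 100% baseline, in either direction, so actives lie on both sides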
Cdc42 wt: changes GTP binding to wildtype human Cdc42 | 190,000 tested, 0.2% active | percent activity (GTP binding), % at 10 µM | GST-Cdc42 beads, Bodipy-GTP binding, flow cytometry; actives lie on both sides | AID 761 | P60953;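 active = percent activity GTP binding at least 20 points away from the 100% baseline, either down as inhibitor or up as activator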;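 also: median bead fluorescence of bound Bodipy-FL-GTP at 100 nM; below 100% means less GTP binding so inhibitor and above means activator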
Target sequence (P60953 whole entry, looked up): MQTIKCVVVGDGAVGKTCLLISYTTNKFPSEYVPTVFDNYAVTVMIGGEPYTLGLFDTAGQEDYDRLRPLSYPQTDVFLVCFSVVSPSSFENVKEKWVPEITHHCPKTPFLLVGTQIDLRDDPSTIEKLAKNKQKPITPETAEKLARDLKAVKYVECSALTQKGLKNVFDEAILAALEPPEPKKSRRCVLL
Rab2A wt mod: changes GTP binding to wildtype dog Rab2A, up or down. GTP binding activity, % at 10 µM. GST-Rab2 wt beads, Bodipy-GTP binding, flow cytometry. AID 760. 190,000 tested, 0.19% active;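 active = GTP binding activity at least 20 points away from 100%, either lowered or raised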
A number is an active result; – = inactive; [ ] = dose if it differs, or a comment. A selection: hits, their analogues and other compounds. The true share with any hit is near 0.37%.

SMILES	Rac1 wt GTP bind	Rab7 wt modul	HRas wt GTP	Rac1 act GTP bind	Cdc42 wt	Rab2A wt mod
Cc1ccc(-n2c(=O)cc(N3CCN(C(=O)c4ccco4)CC3)[nH]c2=O)cc1	121[activator]	–	–	–	–	–
O=C(NCc1ccc2c(c1)OCO2)c1ccc(CSCc2cccc(Cl)c2)o1	–	–	–	–	79	–
COc1ccc(-c2csc(C3=C(O)CN(C(C)C)C3=N)n2)cc1OC	73	–	76	–	73	76
O=C(NNC(=O)C1CCCN(S(=O)(=O)c2ccc3ccccc3c2)C1)C1CC1 (stereo unspecified)	–	–	–	–	–	–
C=CCN1C(=O)/C(=C/C=C2/N(CC)c3ccc(S(=O)(=O)N(C)C)cc3N2CC)SC1=S	–	–	79	–	–	–
CC(C)Cc1csc(NC(=O)c2ccc(Cl)cc2)c1C(=O)O	–	–	–	–	–	–
Cc1ccc(-c2csc3nc(C)n(N)c(=O)c23)cc1	–	–	–	–	–	–
O=S(=O)(/N=C(/Nc1ccccc1)c1ccccc1O)c1ccccc1	–	–	–	–	–	–
Cc1cc(NS(=O)(=O)c2ccc(Nc3nc(-c4sc(N)nc4C)cs3)cc2)no1	–	–	78.0	–	–	75.0
CCc1ccccc1NC(=O)N1C2CCCC1CC(NC(C)=O)C2 (stereo unspecified)	139[activator]	–	–	–	126[activator]	–
O=C(NCc1cccnc1)/C(=C\c1ccc(-c2ccc(Cl)c(Cl)c2)o1)S(=O)(=O)c1ccccc1	–	–	–	–	–	–
O=C(Nc1nccs1)c1ccc(-c2cccc([N+](=O)[O-])c2)o1	76.0	–	–	–	–	–
COc1cc(/C=C2\SC(c3ccccc3)=NC2=O)cc(Cl)c1O	–	–	–	–	78	77
O=C(COC(=O)/C=C/c1cccs1)Nc1ccccc1Cl	–	–	–	–	–	–
CCn1cc(C(=O)OCC(=O)c2cc(C)n(-c3ccc(OC(F)F)cc3)c2C)c(=O)c2ccc(C)nc21	74	–	–	78	79	76
Cc1ccc(C)c(OCCn2cc(/C=C(\C#N)C(=O)NCc3ccco3)c3ccccc32)c1	–	–	–	–	–	–
O=C(N1CCOCC1)C12CC3CC(C1)CC(n1cnc(Cl)n1)(C3)C2	–	–	–	–	–	–
COc1cccc(NC(=O)COC(=O)/C=C/c2ccc(Cl)cc2Cl)c1	77	–	–	–	79	79
C=CC#CC[N+]1(CC#Cc2ccccc2)CCOCC1	128[activator]	–	–	–	–	–
Cc1ccc(C)c(N2CCN(C(=O)c3ccc(CS(=O)(=O)c4ccccc4C)o3)CC2)c1	–	–	–	–	–	–
O=C(NCCc1ccc(Cl)cc1)C1CCC(CNc2nc(=S)[nH]c3ccccc23)CC1 (stereo unspecified)	–	–	–	–	–	–
Cc1cc(=O)oc2cc(OCC(=O)OCC(=O)Nc3c(C)n(C)n(-c4ccccc4)c3=O)ccc12	–	–	–	–	–	–
CCNC(=S)N=Nc1c(O)[nH]c2ccc([N+](=O)[O-])cc12	58	–	67	–	65	65
O=C(CNc1cc(S(=O)(=O)N2CCOCC2)ccc1N1CCCC1)N1CCc2ccccc21	–	–	–	–	–	–
N#Cc1c(-c2ccccc2Cl)cc(-c2ccccc2)[nH]c1=S	–	–	–	–	–	–
SMILES	Rac1 wt GTP bind	Rab7 wt modul	HRas wt GTP	Rac1 act GTP bind	Cdc42 wt	Rab2A wt mod
Cc1sc2nc3ccc(NCc4ccco4)nn3c(=O)c2c1C	22.0	18.0	34.0	30.0	28.0	27.0
Cc1[nH]nc(SCC(=O)N(C)c2ccccc2)c1[N+](=O)[O-]	–	–	–	–	–	–
CC(C)Sc1nc(-c2ccccc2)cc(=O)[nH]1	128.0[activator]	–	–	–	–	–
O=C(NC1=NCCS1)c1ccccc1OCc1ccccc1Cl	–	–	–	–	–	–
CCCCc1ccc(NC2=NCC(=O)N2CCc2ccccc2)cc1	–	–	–	–	–	–
NS(=O)(=O)c1ccc(N2N=C(c3ccccc3)CC2c2cccc(F)c2)cc1 (stereo unspecified)	–	–	–	–	61	–
COc1cc2[nH]c(=O)n(C3CCCCC3)c(=O)c2cc1OC	–	–	–	–	–	–
CCCc1nc2c(=O)n(C)c(=O)nc-2n(C)n1	–	–	–	–	74	–

Source: PubChem BioAssay (NMMLSC)
